Rab9 promoter act: activators of Rab9 promoter; Huh7 Rab9 promoter-luciferase reporter, luminescence, 24 h; 320,000 tested, 2.8% active; Potency, µM (titrated, usually from 9.22 µM), for inactives: at the highest dose activation, negative = inhibition, usual class: activators; also: % of control where 0% means no effect; nearly all actives have a fitted effect of over 60% in size
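Cells were plated at 1500 per well in reduced-serum medium with 10% FBS and left 2 h. Compound in DMSO was then added for 24 h at 37 °C. Reporter signal was read by luminescence after 10 min with luciferase detection reagent.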
ELG1 genotoxic: induces genotoxicity in HEK293T cells with luciferase-tagged ELG1; HEK293T ELG1-luciferase reporter, luminescence, 16 h; Potency, µM (titrated, usually from 46 µM), without a hit: top-dose activity change, positive = activation, actives largely listed as activators; 330,000 tested, 1.3% active; AID 504466; also: % of control where 0% means no effect; nearly all actives have a fitted effect of over 60% in size
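HEK293T cells expressing luciferase-tagged ELG1 were exposed to compound or DMSO vehicle for 16 hr at 37 °C and 5% CO2. Luciferase activity was then measured with ONE-Glo after 30 min at room temperature.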
NPC1 prom act: NPC1 promoter activation; Huh7 NPC1 promoter luciferase reporter, 24 h; Potency, µM (series often up to 9.22 µM), inactives show at the highest dose activation, usual class: activators; 320,000 tested, 2.4% active; AID 485313; also: % of control where 0% means no effect; nearly all actives have a fitted effect of over 60% in size
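Huh7 cells stably carrying NPC1 promoter–luciferase, plated in Opti-MEM with 10% FBS for 2 h, were exposed to compound in DMSO for 24 h at 37 °C; luciferase reagent was added for 10 min and luminescence read.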
FLuc modulator: counter-screen for miR-21 project: firefly luciferase inhibitors or activators | P08659 | purified FLuc, Km substrates, luminescence inhibition | Potency, µM (series often up to 57.5 µM), for inactives: at the highest dose activity change, negative = inhibition, most hits filed as inhibitors | 360,000 tested, 6.9% active | AID 588342;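 also: plate controls were vehicle for no effect and reference inhibitor for full effect; nearly all actives have a fitted effect of over 55% in size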
Target sequence (P08659 whole entry, looked up): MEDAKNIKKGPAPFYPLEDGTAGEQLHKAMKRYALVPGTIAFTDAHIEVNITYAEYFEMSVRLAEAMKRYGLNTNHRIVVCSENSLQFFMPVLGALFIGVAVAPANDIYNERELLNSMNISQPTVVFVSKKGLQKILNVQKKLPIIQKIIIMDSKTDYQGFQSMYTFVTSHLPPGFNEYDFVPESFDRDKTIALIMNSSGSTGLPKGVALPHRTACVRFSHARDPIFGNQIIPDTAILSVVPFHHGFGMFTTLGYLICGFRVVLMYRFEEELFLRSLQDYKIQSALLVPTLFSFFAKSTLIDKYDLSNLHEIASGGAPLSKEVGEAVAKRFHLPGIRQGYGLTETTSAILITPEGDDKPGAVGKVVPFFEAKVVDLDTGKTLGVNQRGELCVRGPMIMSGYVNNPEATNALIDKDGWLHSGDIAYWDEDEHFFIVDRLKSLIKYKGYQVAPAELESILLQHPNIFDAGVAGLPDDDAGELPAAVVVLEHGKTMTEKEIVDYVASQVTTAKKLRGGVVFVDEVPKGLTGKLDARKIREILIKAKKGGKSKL
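Purified P. pyralis luciferase, 10 nM final, with Km-level 10 uM D-luciferin and 10 uM ATP in 50 mM Tris acetate pH 7.5, 10 mM Mg acetate, 0.01% Tween-20, 0.05% BSA; 6-point qHTS titration about 60 µM downward; luminescence read.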
SMN2 splice up: increases expression of the SMN2 splice variant | HEK293 SMN2-luciferase splicing reporter, luminescence, 30-36 h | Potency, µM (highest dose often 46.1 µM), for the others: at the top dose activity change, positive = activation, actives largely listed as activators | 210,000 tested, 2.8% active | AID 1458; also: % of control where 0% means no effect; nearly all actives have a fitted effect of over 55% in size
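HEK293 cells carry an SMN2 minigene-luciferase reporter in which exon 7 inclusion puts luciferase in frame. Cells were seeded at 2000 cells/well, attached for 10-12 hours, then exposed to compounds for 30-36 hours at 37C before ONE-Glo luminescence.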
ELG1 DNA repair: inhibitors of ELG1-dependent DNA repair in HEK293T cells; HEK293T ELG1-luciferase reporter, luminescence, 16 h; DNA damage induced by 5-fluorouridine; Potency, µM (series often up to 46.1 µM), for the others: top-dose activity change, negative = inhibition, most hits filed as inhibitors; AID 504467; 330,000 tested, 2.3% active; also: % is scaled to controls: 0 for no effect and ±100 for the full control effect; nearly all actives have a fitted effect of over 55% in size
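DMSO vehicle served as the neutral condition. Each well held 2,000 cells given 5-fluorouridine plus compound; after 16 hr at 37 °C/5% CO2, ONE-Glo was added and luciferase measured 30 min later.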
* marks the source's active call; other numbers are inactive results. Sampled rows, rich in hits. Any-hit rate of the full collection: about 9.2%. Calls follow the shape of the dose curve; as a rule, active = well fitted curve in the direction sought with a large enough effect; inconclusive = small, poorly fitted or top-dose-only effect, or another doubt; inactive = no such curve, though single readings can be large; an effect the other way counts as inactive or inconclusive. Potency is read from the fitted curve at half-maximal effect.

What do the screens show for `COc1ccc(NC(=O)c2cc(C(C)C)on2)c(OC)c1`?
Rab9 promoter act: 3.55µM*; ELG1 genotoxic: 14.6µM*; NPC1 prom act: inconclusive; FLuc modulator: inconclusive; SMN2 splice up: 15.8µM*; ELG1 DNA repair: inconclusive

How did COc1cccc(NC(=O)CSc2ncc(S(=O)(=O)c3ccc(C)c(C)c3)c(=O)[nH]2)c1 do in these assays?
FLuc modulator: inconclusive; SMN2 splice up: -0.8%

Results for CCOC(=O)Cn1nc(C)c(-c2ccccc2)c1N ?
Rab9 promoter act: 5.1%; ELG1 genotoxic: -0.5%; NPC1 prom act: -1.4%; FLuc modulator: -4.9%; SMN2 splice up: -5.5%; ELG1 DNA repair: 14.2%

How did CCOC(=O)C1CCN(C(=O)c2cc3cc4cc(OC)ccc4nc3o2)CC1 do in these assays?
Rab9 promoter act: 3.16µM*; ELG1 genotoxic: 8.9%; NPC1 prom act: inconclusive; FLuc modulator: inconclusive; SMN2 splice up: 11.2µM*; ELG1 DNA repair: inconclusive

How did Cc1cc(=O)[nH]c(SCC(=O)Nc2cc(S(=O)(=O)N(C)C)ccc2Cl)n1 do in these assays?
Rab9 promoter act: 0.0%; ELG1 genotoxic: -6.5%; NPC1 prom act: -19.7%; FLuc modulator: inconclusive; SMN2 splice up: 0.0%; ELG1 DNA repair: -2.7%

What do the screens show for `CCc1ccc(N2C(=O)CC(N3CCN(Cc4ccc5c(c4)OCO5)CC3)C2=O)cc1` (configuration not stated)?
Rab9 promoter act: -9.7%; ELG1 genotoxic: -2.1%; NPC1 prom act: -0.5%; FLuc modulator: 4.2%; SMN2 splice up: -8.0%; ELG1 DNA repair: 12.4%

How did COc1ccccc1C(=O)Nc1nc2cc3c(cc2s1)OCCO3 do in these assays?
Rab9 promoter act: 0.708µM*; ELG1 genotoxic: 2.06µM*; NPC1 prom act: inconclusive; FLuc modulator: 0.675µM*; ELG1 DNA repair: inconclusive

How did O=C(NCC(=O)N(c1cccnc1)C(C(=O)NC1CCCCC1)c1ccccc1F)c1ccco1 (configuration not stated) do in these assays?
Rab9 promoter act: 0.7%; ELG1 genotoxic: 0.6%; NPC1 prom act: 1.3%; FLuc modulator: 5.3%; ELG1 DNA repair: 1.9%

Results for Cc1ccc(-c2nc(CS(=O)CC(=O)NC(C)CCc3ccccc3)c(C)o2)cc1 (configuration not stated) ?
Rab9 promoter act: -1.2%; ELG1 genotoxic: 0.2%; NPC1 prom act: -2.5%; FLuc modulator: -4.8%; ELG1 DNA repair: -23.8%

How did Cc1ccc(S(=O)(=O)NCC(=O)NCC(=O)N2CCC(C)CC2)cc1 do in these assays?
Rab9 promoter act: -1.4%; ELG1 genotoxic: -3.4%; NPC1 prom act: -3.6%; FLuc modulator: 5.4%; ELG1 DNA repair: -15.8%

What do the screens show for `CCN(CC)S(=O)(=O)c1ccc(OC)c(NS(=O)(=O)Cc2ccccc2)c1`?
Rab9 promoter act: 1.7%; ELG1 genotoxic: -4.1%; NPC1 prom act: -5.8%; FLuc modulator: 0.8%; ELG1 DNA repair: -8.5%

What do the screens show for `O=C1c2ccccc2C(=O)N1CCOc1ccccc1Br`?
Rab9 promoter act: inconclusive; ELG1 genotoxic: inconclusive; NPC1 prom act: 28.0%; FLuc modulator: 23.9µM*; ELG1 DNA repair: inconclusive

How did COc1ccccc1NC(=O)c1ccc2nsnc2c1 do in these assays?
Rab9 promoter act: 3.98µM*; ELG1 genotoxic: inconclusive; NPC1 prom act: inconclusive; FLuc modulator: 15.1µM*; ELG1 DNA repair: inconclusive

Results for CCOc1ccc(NCc2nc3ccccc3n2CCOc2ccccc2)cc1 ?
Rab9 promoter act: 25.3%; ELG1 genotoxic: inconclusive; NPC1 prom act: inconclusive; FLuc modulator: 12µM*; SMN2 splice up: -42.6%; ELG1 DNA repair: inconclusive

What do the screens show for `CCOc1ccc(C(=O)C(C)OC(=O)C2CCN(c3ccc(C(F)(F)F)cn3)CC2)cc1` (configuration not stated)?
Rab9 promoter act: -0.8%; ELG1 genotoxic: 18.3µM*; NPC1 prom act: -1.0%; FLuc modulator: -1.4%; ELG1 DNA repair: -16.8%

How did Cc1nc(N/N=C/c2ccccn2)sc1C do in these assays?
Rab9 promoter act: -41.0%; ELG1 genotoxic: 0.13µM*; NPC1 prom act: -30.3%; FLuc modulator: 0.151µM*; ELG1 DNA repair: inconclusive

What do the screens show for `O=C1c2ccccc2C(=O)C1(CO)c1ccc(OC(F)F)cc1`?
Rab9 promoter act: 0.447µM*; ELG1 genotoxic: inconclusive; NPC1 prom act: inconclusive; FLuc modulator: 0.953µM*; ELG1 DNA repair: inconclusive

How did COc1cc(C)ccc1NC(=O)Cc1csc(NC(=O)Nc2ccccc2OC)n1 do in these assays?
Rab9 promoter act: 0.9%; ELG1 genotoxic: -2.2%; NPC1 prom act: 3.0%; FLuc modulator: 5.4%; ELG1 DNA repair: inconclusive

What do the screens show for `O=C(NCCC1=CCCCC1)NC12CC3CC(CC(C3)C1)C2`?
Rab9 promoter act: 0.891µM*; ELG1 genotoxic: inconclusive; NPC1 prom act: 0.631µM*; FLuc modulator: 3.38µM*; SMN2 splice up: -12.3%; ELG1 DNA repair: inconclusive

What do the screens show for `CC1CC(C)(C)NC(=S)N1CCCC(=O)Nc1ccc2c(c1)OCCO2` (configuration not stated)?
Rab9 promoter act: inconclusive; ELG1 genotoxic: inconclusive; NPC1 prom act: 0.1%; FLuc modulator: 26.9µM*; SMN2 splice up: 19.2%; ELG1 DNA repair: inconclusive

How did COc1cc(/C=C2\CCc3c2nc2ccccc2c3C(=O)O)cc(OC)c1OC do in these assays?
Rab9 promoter act: 3.55µM*; ELG1 genotoxic: 23.1µM*; NPC1 prom act: 2µM*; FLuc modulator: 0.849µM*; ELG1 DNA repair: inconclusive

How did COc1ccc(-n2c(=O)c(CCc3ccccc3)nc3cnc(N(C)C)nc32)cc1 do in these assays?
SMN2 splice up: 3.6%

Results for O=[N+]([O-])c1cccc(-c2cc3ccccc3[nH]2)c1 ?
Rab9 promoter act: 26.6%; ELG1 genotoxic: inconclusive; NPC1 prom act: inconclusive; FLuc modulator: -12.0%; ELG1 DNA repair: inconclusive

How did Cc1cccc(-c2noc(-c3ccc4c(c3)OCO4)n2)c1 do in these assays?
Rab9 promoter act: -1.3%; ELG1 genotoxic: 2.6%; NPC1 prom act: -2.8%; FLuc modulator: -17.5%; ELG1 DNA repair: 10.0%

What do the screens show for `Cc1ccc(Cn2c(/C=C/c3ccco3)nc3ccccc32)cc1`?
Rab9 promoter act: inconclusive; ELG1 genotoxic: inconclusive; NPC1 prom act: inconclusive; FLuc modulator: 10.7µM*; ELG1 DNA repair: inconclusive

What do the screens show for `Cc1ccc(C(=O)n2cnc3ccccc32)cc1C`?
Rab9 promoter act: 7.6%; ELG1 genotoxic: -0.3%; NPC1 prom act: -2.3%; FLuc modulator: 12µM*; ELG1 DNA repair: 24.6%

Bioassay records as filed in PubChem BioAssay.
